Holding throughout (test): NCI-60 one-dose screen, 48 h (100 = growth as untreated, 0 = no growth, -100 = all killed)
Common to all, as to conditions: 10 µM

Assay [1] deals with SK-MEL-2 melanoma.
The subject of assay [2] is EKVX NSCLC.
The subject of assay [3] is SN12C renal.
Assay [4] relates to UO-31 renal.
Assay [5] relates to TK-10 renal.
The test system of assay [6] is ACHN renal.
For assay [7], the system named is CAKI-1 renal.
Assay [8] deals with A498 renal.
The subject of assay [9] is CCRF-CEM leukemia.
The subject of assay [10] is MOLT-4 leukemia.
Assay [11] concerns SR leukemia.
Assay [12] deals with RPMI-8226 leukemia.
Assay [13] deals with OVCAR-8 ovarian.
The test system of assay [14] is OVCAR-5 ovarian.
For assay [15], the system named is OVCAR-4 ovarian.
For assay [16], the system named is SK-OV-3 ovarian.
For assay [17], the system named is OVCAR-3 ovarian.
Assay [18] has as its system HS 578T breast.
Assay [19] has as its system NCI/ADR-RES ovarian.
Assay [20] deals with IGROV1 ovarian.

The structures appear in SMILES notation. Compounds without any hit were thinned out: in the full panel of roughly 83,000, 20% have a hit.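 The endpoint reported here, percent growth, reads 100 for growth as untreated, 0 for no net growth and -100 for all cells dead.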 Values without a mark were called inactive. Activity calls are given as the source filed them. The calls were made as follows: active = growth percent below 10; inactive = the rest.

For `COc1ccc2c(c1)C(=O)/C(=C/c1cccc(OCC(=O)c3ccc([N+](=O)[O-])cc3)c1)CO2`, the growth in [1] was -47.3% (active); in assay [2] it was 75.6%; in assay [3], 65.6%; in assay [4] it was -68% (active); in assay [5], 3.16% (active); in assay [6], 51.8%. Further, the growth is 16.3% in [7]; 79.5% in assay [8]; -11.8% (active) in assay [9]; -38% (active) in assay [10]; -64.1% (active) in assay [11]; -50.5% (active) in [12]. Further, the growth in assay [13] is 2.15% (active); in assay [14], 57.3%; in assay [15] it was 74%; in assay [16], 90.7%; in [17], 58.4%; in assay [18], -26.8% (active). In addition, in assay [19], the growth is -29.2% (active).
As for `O=C(COc1cccc(/C=C2\CSc3ccccc3C2=O)c1)c1ccc(Cl)cc1`, the growth in [1] is -71.6% (active); in assay [2], 68.1%; in assay [3], -6.61% (active); in assay [4] it was -79% (active); in [5] it was -4.52% (active); in [6], -65.6% (active). The growth in assay [7] is -65.2% (active); in assay [8], 54%; in assay [9] it was -51.6% (active); in assay [10], -67.3% (active); in [11], -60.7% (active); in [12], -64.5% (active). In addition, the growth was -4.69% (active) in [13]; 19.5% in assay [14]; 80.9% in assay [15]; 104% in assay [16]; 57.5% in [17]; -25.5% (active) in assay [18]. For the same compound, the growth in assay [19] was 7.16% (active).
Consider `CNS(=O)(=O)Oc1ccc(-c2ccc3occc3c2)cc1`, for which the growth in assay [1] is 108%; in [2], 38.6%; in assay [3], 97.7%; in [4], 90.4%; in [5] it was 98.5%; in assay [6] it was 99.5%. Besides, the growth in assay [7] was 93.3%; in [8] it was 102%; in assay [9], 87.7%; in assay [10], 96.2%; in assay [11], 111%; in assay [12], 109%. Also, the growth in [13] is 99.5%; in [14], 88.8%; in assay [15] it was 98.4%; in assay [16], 111%; in assay [17], 107%; in [18], 110%. Moreover, the growth in assay [19] was 102%.
In the case of `c1ccc(CCCCc2ccc3ccccc3n2)cc1`, the growth in assay [1] was 94.3%; in assay [2], 98.1%; in assay [3], 105%; in assay [4] it was 91.4%; in [5] it was 90.2%; in [6], 103%. Further, the growth was 99.4% in assay [7]; 94.5% in assay [8]; 99.8% in [9]; 97.3% in assay [10]; 99.7% in assay [11]; 103% in assay [12]. The growth is 101% in assay [13]; 97.9% in [14]; 111% in assay [15]; 98.7% in assay [18]; 102% in assay [19].
For `CN1CCN(CCCn2c(=O)c3sc4ncccc4c3n3nnc(-c4ccccc4)c23)CC1`, the growth in [1] was -10.7% (active); in assay [2], 2.42% (active); in assay [3], 47.5%; in assay [4], -74.5% (active); in assay [5], -44.3% (active); in [6], -6.48% (active). In addition, the growth in assay [7] was -39.2% (active); in assay [8] it was 64.6%; in assay [9], -14.7% (active); in assay [10], -20% (active); in [11], -38% (active); in assay [12] it was -2.66% (active). The growth is 16.9% in assay [13]; 59.3% in assay [14]; -29% (active) in assay [15]; -47.4% (active) in [17]; -12.2% (active) in assay [18]; 33.1% in [19].
In the case of `O=C1c2ccccc2C(=O)c2c1ccc1c(=O)n(-c3ccccc3C(F)(F)F)nnc21`, the growth in assay [1] is 56.5%; in assay [2], 36.3%; in assay [3], 5.97% (active); in assay [4] it was 22.6%; in [5], 54.8%; in assay [6], 23.6%. Moreover, the growth in [7] is 24.3%; in [8] it was 82%; in assay [9], 15%; in [10], 7.06% (active); in assay [11], 31.1%; in assay [12] it was 18%. Further, the growth in assay [13] was 9.15% (active); in assay [14], 34.2%; in [15] it was 1.52% (active); in [16], 69.9%; in assay [20] it was -27.9% (active); in assay [17], -17.6% (active). Also, the growth in assay [18] was 73.1%; in [19], -16.4% (active).
Take `CNS(=O)(=O)Oc1ccc(-c2sc3cc(OS(=O)(=O)NC)ccc3c2C(=O)c2ccc(OCCN3CCCCC3)cc2)cc1`: the growth in [1] was 83.7%; in assay [2] it was 79.6%; in assay [3], 79.5%; in assay [4], 50.9%; in assay [5], 99.5%; in assay [6], 96.8%. The growth is 59.3% in assay [7]; 76.2% in [8]; 46.5% in [9]; 23.2% in assay [10]; 27% in [11]; 35.9% in [12]. For the same compound, the growth in assay [13] is 86.6%; in [14], 88.3%; in assay [15], 69.8%; in [16], 76.1%; in assay [20], 85.6%; in assay [17], 83.6%. Moreover, the growth is 58.9% in [18] and 71.4% in assay [19].
In the case of `Cc1ccc(-n2nnnc2N)c(C)c1`, the growth is 114% in assay [1]; 98.5% in assay [2]; 113% in [3]; 94.6% in assay [4]; 136% in [5]; 102% in assay [6]. In addition, the growth in assay [7] was 94.5%; in assay [8], 80%; in assay [9], 112%; in [10], 109%; in assay [11], 112%; in [12] it was 109%. Besides, the growth in assay [13] is 108%; in assay [14], 107%; in [15] it was 99%; in [16], 113%; in [20] it was 123%; in [17], 113%. Further, the growth in assay [18] was 99%; in [19], 105%.
